Measured values published in PubChem BioAssay (Tox21).
Calls of active or inactive are those of the source. The call rests on the fitted dose curve; in most records, active means well fitted curve in the direction sought with a large enough effect in the repeat runs; inconclusive means weak or mixed curves; inactive means flat fitted curve, though single readings scatter. Starred links: 1 amine or outer side, 2 acyl side, 3 side chain; linkers in the order of their positions; H or OH if unused. Positions of bridges follow the written chain, without caps; N, C: chain ends. Non-standard residues stand in square brackets, D forms with d. Residues, ends and D or L forms follow the SMILES beside them. *: point of attachment. X5 = NC1=N[C@@H]([C@H](N[*:1])C(=O)[*:2])C[C@H](O)N1; ΔAla(Z-3-ureido) = NC(=O)N/C=C(\N)C(=O)O; β3hOrn = NCCC[C@H](N)CC(=O)*; Dap = NC[C@H](N)C(=O)O

What was measured:
[1] = qHTS assay to test for compound auto fluorescence at 535 nm (green) in HEK293 cells (AID 720680); settings: green autofluorescence 485/535 nm; series mostly up to 46 µM
[2] = qHTS assay to test for compound auto fluorescence at 460 nm (blue) in HEK293 cell free culture (AID 720681); settings: cell-free medium, autofluorescence 405/460 nm (blue); series mostly up to 46 µM
Summary of the method: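 Blue fluorescence (Ex 405/Em 460 nm, triamterene-equivalent) was read immediately after pin transfer of compound or DMSO into medium (DMEM, 10% FBS) without cells.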

[3] = qHTS assay to test for compound auto fluorescence at 535 nm (green) in HEK293 cell free culture (AID 720682); settings: cell-free medium, green autofluorescence 485/535 nm; series mostly up to 46 µM
Summary of the method: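 Fluorescein serves as the green reference fluorophore; each compound's intrinsic emission at 535 nm (excitation 485 nm) is reported as an equivalent amount of that dye, measured in serum-containing DMEM without cells.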

[4] = qHTS assay to test for compound auto fluorescence at 590 nm (red) in HEK293 cell free culture (AID 720683); settings: cell-free medium autofluorescence, Ex540/Em590 red; series mostly up to 46 µM
Summary of the method: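 Red-channel autofluorescence of compounds in culture medium (DMEM, 10% FBS), no cells, measured at 540/590 nm. Rose Bengal sodium is the reference fluorophore for equivalence.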

[5] = qHTS assay to test for compound auto fluorescence at 590 nm (red) in HepG2 cell free culture (AID 720684); settings: cell-free medium autofluorescence, red 540/590 nm; series mostly up to 46 µM
Summary of the method: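 Plate contents were MEM with 10% FBS plus test compound or DMSO, no cells. Fluorescence was recorded with 540 nm excitation and 590 nm emission.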

[6] = qHTS assay to test for compound auto fluorescence at 460 nm (blue) in HepG2 cell free culture (AID 720685); settings: Cell-free culture medium, blue autofluorescence 405/460 nm; series mostly up to 46 µM
Summary of the method: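 Compound (23 nL) or DMSO pinned into cell-free MEM with 10% FBS; blue fluorescence read at 405/460 nm excitation/emission, expressed as auto-fluorescence equivalency to triamterene.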

[7] = qHTS assay to test for compound auto fluorescence at 535 nm (green) in HepG2 cell free culture (AID 720686); settings: Cell-free medium, green autofluorescence 485/535 nm; series mostly up to 46 µM
[8] = qHTS assay to test for compound auto fluorescence at 460 nm (blue) in HepG2 cells (AID 720687); settings: autofluorescence 405/460 nm, 1 h; series mostly up to 46 µM
Summary of the method: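 Blue-channel autofluorescence (Ex/Em 405/460 nm, triamterene-equivalent) was measured after 1 hr compound exposure at 37 C, 5% CO2. Cells were HepG2, plated overnight at 37 C in MEM plus 10% FBS.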

Measured: Potency

Cc1nnc(C(C)C)n1C1C[C@H]2CC[C@@H](C1)N2CC[C@H](NC(=O)C1CCC(F)(F)CC1)c1ccccc1 (stereo partly specified)
inactive: all assays above

CN1CCN(CCC=C2c3ccccc3Sc3ccc(S(=O)(=O)N(C)C)cc32)CC1
inactive: all assays above

CC(C)N1CCN(c2ccc(OC[C@H]3CO[C@](Cn4cncn4)(c4ccc(Cl)cc4Cl)O3)cc2)CC1
inactive: all assays above

Cc1ccc(S(=O)(=O)NC(=O)N[C@@H](C)Cc2ccccc2)cc1
inactive: all assays above

CO/N=C(\C(=O)N[C@@H]1C(=O)N2C(C(=O)O)=CCS[C@H]12)c1csc(N)n1
inactive: all assays above

CCC[C@@H]1C[C@@H](C(=O)N[C@@H]([C@H]2O[C@H](SC)[C@H](O)[C@@H](O)[C@H]2O)[C@H](C)Cl)N(C)C1
inactive: all assays above

COc1ccc2c(c1)OC(C)(C)C(c1ccccc1)C2c1ccc(OCCN2CCCC2)cc1 (stereo unspecified)
inactive: all assays above

CC(=O)N[C@@H](C=O)[C@@H](O)[C@H](O)[C@H](O)CO
inactive: all assays above

CN1CCc2c(c3ccccc3n2Cc2ccccc2)C1
inactive: all assays above

CCCCCCOc1ccc(C(=N)N(CCCC)CCCC)c2ccccc12
inactive: all assays above

C=C1C(=O)O[C@H]2[C@H]1CC/C(C)=C\CC[C@@]1(C)O[C@@H]21
inactive: all assays above

C[C@]12CC[C@@H]3c4ccc(O)cc4CC[C@H]3[C@@H]1CC[C@@H]2OP(=O)(O)O
inactive: all assays above

CCOc1ccc(N=Nc2ccc(N)cc2N)cc1
inactive: all assays above

O=C(NOC[C@H](O)CO)c1ccc(F)c(F)c1Nc1ccc(I)cc1F
inactive: all assays above

O=S(=O)(O)CCCS(=O)(=O)O
inactive: all assays above

CC(C)[C@@H](C)/C=C/[C@@H](C)[C@H]1CC[C@H]2/C(=C/C=C3\C[C@@H](O)CC[C@@H]3C)CCC[C@]12C
inactive: all assays above

O=C(O)[C@@H](O)[C@H](O)[C@H](O)[C@@H](O)C(=O)O (tested in a mixture with another compound)
inactive: all assays above

C=CCNC1=C2C[C@@H](C)C[C@H](OC)[C@H](O)[C@@H](C)/C=C(\C)[C@H](OC(N)=O)[C@@H](OC)/C=C\C=C(/C)C(=O)NC(=CC1=O)C2=O
inactive: all assays above

C/C=C(/CC[C@@H](C)[C@H]1CC[C@H]2C3=CC[C@H]4[C@H](C)[C@@H](O)CC[C@]4(C)[C@H]3CC[C@]12C)C(C)C
inactive: all assays above

Cn1cc(NC(=O)c2cc(NC(=O)c3cc(NC=O)cn3C)cn2C)cc1C(=O)NCCC(=N)N
inactive: all assays above

CC(C)(C)CC(C)(C)c1cc(Cc2cc(C(C)(C)CC(C)(C)C)cc(-n3nc4ccccc4n3)c2O)c(O)c(-n2nc3ccccc3n2)c1
inactive: all assays above

CC(C)C(=O)OCC(=O)[C@@]12O[C@H](C3CCCCC3)O[C@@H]1C[C@H]1[C@@H]3CCC4=CC(=O)C=C[C@]4(C)[C@H]3[C@@H](O)C[C@@]12C
inactive: all assays above

CCN(CC)CCOCCOC(=O)C(CC)(CC)c1ccccc1
inactive: all assays above

CN1c2cc(O)c(N=NC(N)=O)cc2CC1S(=O)(=O)O (stereo unspecified)
inactive: all assays above

CCCC(=O)N1CCCN(c2nc(N)c3cc(OC)c(OC)cc3n2)CC1
inactive: all assays above

O=C(COc1ccc(Cl)cc1)OCCNC12CC3CC(CC(C3)C1)C2
inactive: all assays above

CC(C)CCCC(C)NC(C)C (stereo unspecified)
inactive: all assays above

CC(/C=C/C=C(\C)C(=O)O[C@@H]1O[C@H](CO[C@@H]2O[C@H](CO)[C@@H](O)[C@H](O)[C@H]2O)[C@@H](O)[C@H](O)[C@H]1O)=C\C=C\C=C(C)\C=C\C=C(/C)C(=O)O[C@@H]1O[C@H](CO[C@@H]2O[C@H](CO)[C@@H](O)[C@H](O)[C@H]2O)[C@@H](O)[C@H](O)[C@H]1O
inactive: all assays above

CC[C@H](C)[C@H]1O[C@]2(CC[C@@H]1C)C[C@@H]1C[C@@H](C/C=C(\C)[C@@H](O[C@H]3C[C@H](OC)[C@@H](O[C@H]4C[C@H](OC)[C@@H](O)[C@H](C)O4)[C@H](C)O3)[C@@H](C)/C=C/C=C3\CO[C@@H]4[C@H](O)C(C)=C[C@@H](C(=O)O1)[C@]34O)O2
inactive: all assays above

CO[C@H]1C=CO[C@@]2(C)Oc3c(C)c(O)c4c(O)c(c5c(nc6cc(C)ccn65)c4c3C2=O)NC(=O)/C(C)=C\C=C[C@H](C)[C@H](O)[C@@H](C)[C@@H](O)[C@@H](C)[C@H](OC(C)=O)[C@@H]1C
inactive: all assays above

OCC(O)CO
inactive: all assays above

COc1c(O[C@@H]2O[C@H](CO)[C@@H](O)[C@H](O)[C@H]2O)cc2c(c1OC)-c1ccc(SC)c(=O)cc1[C@@H](NC(C)=O)CC2
inactive: all assays above

c1cnc2cc3c(cc2n1)[C@@H]1CNC[C@H]3C1
inactive: all assays above

CC1(C)[C@@H]2CC[C@@]1(C)[C@H](OC(=O)CSC#N)C2
inactive: all assays above

CC1CCCC1
inactive: all assays above

O=C(Nc1ccc(Br)cc1)c1cc(Br)c(Br)s1
inactive: all assays above

O=C1c2ccccc2C(=O)C1c1ccc(Cl)cc1
inactive: all assays above

O=C(O)CCC/C=C\C[C@@H]1[C@@H](/C=C/[C@@H](O)COc2cccc(Cl)c2)[C@H](O)C[C@@H]1O
inactive: all assays above

NCCC[C@H](N)CC(=O)N[C@H]1CNC(=O)[C@H]([C@H]2C[C@H](O)NC(N)=N2)NC(=O)/C(=C/NC(N)=O)NC(=O)[C@H](CO)NC(=O)[C@H](CO)NC1=O (β3hOrn-[Dap]SS[ΔAla(Z-3-ureido)][X5]; lactam 1-C)
inactive: all assays above

CCN(CC)c1ccc(C(=C2C=CC(=[N+](CC)CC)C=C2)c2ccccc2)cc1
inactive: all assays above

COC(=O)CCC[N+](C)(C)C
inactive: all assays above

CC(C)Cc1ccc([C@@H](C)C(=O)NS(C)(=O)=O)cc1
inactive: all assays above
